Measurements: the supplement of paper PMC10849652
About 8,800 targets were measured; listed, in parts, are those with a hit and a random draw of the rest. About 0.5% of all pairs of compound and target were hits. Values without a mark were called inactive.

Legend:
Assay in all cases: log2 fold change, soluble protein after heating vs DMSO (PISA); higher = thermal stabilisation; K562 lysate, 10 uM; active = over 0.2 and 3.5 SD of the protein, either way, in both replicates (recomputed)
alvocidib = compound: CN1CC[C@H](c2c(O)cc(O)c3c(=O)cc(-c4ccccc4Cl)oc23)[C@H](O)C1 [alvocidib]
Method in brief: (§1)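 To prepare the extract, K562 pellets were dounce-homogenised in PBS pH 7.4 with 1 mM MgCl2, giving crude material at 1 mg/mL protein. This was treated with 10 μM compound for 30 min, then heated in aliquots for 3 min over 48°C-58°C before pooling and addition of NP-40 to 0.5% at 4°C. Centrifugation at 21,000xg for 90 min left soluble protein in the supernatant, which TMTpro 16plex LC-MS/MS quantified with equalised channel sums. Results are log-two fold changes in thermal stability compared with solvent controls, from duplicates.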

[1] = compound: CNC(=O)C1=CC=CC=C1NC2=NC(=NC=C2Cl)NC3=C(C=C(C=C3)N4CCOCC4)OC
Method in brief: as §1

defactinib = compound: CNC(=O)c1ccc(Nc2ncc(C(F)(F)F)c(NCc3nccnc3N(C)S(C)(=O)=O)n2)cc1 [defactinib]
Method in brief: as §1

[2] = compound: CNc1nc(-c2ccc3c(N)n[nH]c3c2)cc(N2C[C@@H](C(=O)NC3CCCCC3)CC[C@H]2C)n1
Method in brief: as §1

encorafenib = compound: COC(=O)N[C@@H](C)CNc1nccc(-c2cn(C(C)C)nc2-c2cc(Cl)cc(NS(C)(=O)=O)c2F)n1 [encorafenib]
Method in brief: as §1

[3] = compound: COC(=O)[C@H](CCSC)NC(=O)C1=C(C=C(C=C1)NC[C@H](CS)N)C2=CC=CC=C2
Method in brief: as §1

alisertib = compound: COc1cc(Nc2ncc3c(n2)-c2ccc(Cl)cc2C(c2c(F)cccc2OC)=NC3)ccc1C(=O)O [alisertib]
Method in brief: as §1

[4] = compound: COc1cc2nc(-c3cc(F)ccc3O)nc(N[C@@H]3CNC[C@H]3C(C)(C)O)c2cc1OC
Method in brief: as §1

gefitinib = compound: COc1cc2ncnc(Nc3ccc(F)c(Cl)c3)c2cc1OCCCN1CCOCC1 [gefitinib]
Method in brief: as §1

lapatinib = compound: CS(=O)(=O)CCNCc1ccc(-c2ccc3ncnc(Nc4ccc(OCc5cccc(F)c5)c(Cl)c4)c3c2)o1 [lapatinib]
Method in brief: as §1

crizotinib = compound: C[C@@H](Oc1cc(-c2cnn(C3CCNCC3)c2)cnc1N)c1c(Cl)ccc(F)c1Cl [crizotinib]
Method in brief: as §1

[5] = compound: C[C@H](C1=CC=C(C=C1)C(=O)NC2=C3C=CNC3=NC=C2)N
Method in brief: as §1

duvelisib = compound: C[C@H](Nc1ncnc2nc[nH]c12)c1cc2cccc(Cl)c2c(=O)n1-c1ccccc1 [duvelisib]
Method in brief: as §1

gandotinib = compound: Cc1cc(Nc2cc(CN3CCOCC3)c3nc(C)c(Cc4ccc(Cl)cc4F)n3n2)n[nH]1 [gandotinib]
Method in brief: as §1

tozasertib = compound: Cc1cc(Nc2cc(N3CCN(C)CC3)nc(Sc3ccc(NC(=O)C4CC4)cc3)n2)n[nH]1 [tozasertib]
Method in brief: as §1

doramapimod = compound: Cc1ccc(-n2nc(C(C)(C)C)cc2NC(=O)Nc2ccc(OCCN3CCOCC3)c3ccccc23)cc1 [doramapimod]
Method in brief: as §1

[6] = compound: Cc1cccc(CC(=O)N2CCc3c2ccc(-c2cn(C)c4ncnc(N)c24)c3F)n1
Method in brief: as §1

Tubastatin A = compound: CN1CCc2c(c3ccccc3n2Cc2ccc(C(=O)NO)cc2)C1 [Tubastatin A]
Method in brief: as §1

pictilisib = compound: CS(=O)(=O)N1CCN(Cc2cc3nc(-c4cccc5[nH]ncc45)nc(N4CCOCC4)c3s2)CC1 [pictilisib]
Method in brief: as §1

bafetinib = compound: Cc1ccc(NC(=O)c2ccc(CN3CC[C@H](N(C)C)C3)c(C(F)(F)F)c2)cc1Nc1nccc(-c2cncnc2)n1 [bafetinib]
Method in brief: as §1

UniProt Q9H079, sequence (Q9H079 whole entry, looked up): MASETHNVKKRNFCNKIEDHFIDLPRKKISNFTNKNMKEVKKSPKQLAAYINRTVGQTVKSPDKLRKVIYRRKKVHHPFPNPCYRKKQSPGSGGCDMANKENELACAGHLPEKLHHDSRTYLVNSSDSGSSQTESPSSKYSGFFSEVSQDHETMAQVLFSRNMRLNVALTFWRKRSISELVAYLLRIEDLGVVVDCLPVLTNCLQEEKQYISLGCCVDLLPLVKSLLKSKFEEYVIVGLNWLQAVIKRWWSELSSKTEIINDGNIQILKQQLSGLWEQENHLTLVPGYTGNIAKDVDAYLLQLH
UniProt Q9UKP3, sequence (Q9UKP3 whole entry, looked up): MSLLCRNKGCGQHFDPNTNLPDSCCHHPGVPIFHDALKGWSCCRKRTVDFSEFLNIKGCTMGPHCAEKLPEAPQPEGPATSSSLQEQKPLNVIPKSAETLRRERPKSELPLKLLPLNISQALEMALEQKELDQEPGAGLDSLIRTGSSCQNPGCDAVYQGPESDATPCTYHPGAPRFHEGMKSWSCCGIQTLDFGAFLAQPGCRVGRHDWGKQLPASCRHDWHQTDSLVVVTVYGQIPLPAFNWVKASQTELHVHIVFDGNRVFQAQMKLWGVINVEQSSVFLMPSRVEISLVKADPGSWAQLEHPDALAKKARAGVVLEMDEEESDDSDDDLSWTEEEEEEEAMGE
UniProt P52333, sequence (P52333 whole entry, looked up): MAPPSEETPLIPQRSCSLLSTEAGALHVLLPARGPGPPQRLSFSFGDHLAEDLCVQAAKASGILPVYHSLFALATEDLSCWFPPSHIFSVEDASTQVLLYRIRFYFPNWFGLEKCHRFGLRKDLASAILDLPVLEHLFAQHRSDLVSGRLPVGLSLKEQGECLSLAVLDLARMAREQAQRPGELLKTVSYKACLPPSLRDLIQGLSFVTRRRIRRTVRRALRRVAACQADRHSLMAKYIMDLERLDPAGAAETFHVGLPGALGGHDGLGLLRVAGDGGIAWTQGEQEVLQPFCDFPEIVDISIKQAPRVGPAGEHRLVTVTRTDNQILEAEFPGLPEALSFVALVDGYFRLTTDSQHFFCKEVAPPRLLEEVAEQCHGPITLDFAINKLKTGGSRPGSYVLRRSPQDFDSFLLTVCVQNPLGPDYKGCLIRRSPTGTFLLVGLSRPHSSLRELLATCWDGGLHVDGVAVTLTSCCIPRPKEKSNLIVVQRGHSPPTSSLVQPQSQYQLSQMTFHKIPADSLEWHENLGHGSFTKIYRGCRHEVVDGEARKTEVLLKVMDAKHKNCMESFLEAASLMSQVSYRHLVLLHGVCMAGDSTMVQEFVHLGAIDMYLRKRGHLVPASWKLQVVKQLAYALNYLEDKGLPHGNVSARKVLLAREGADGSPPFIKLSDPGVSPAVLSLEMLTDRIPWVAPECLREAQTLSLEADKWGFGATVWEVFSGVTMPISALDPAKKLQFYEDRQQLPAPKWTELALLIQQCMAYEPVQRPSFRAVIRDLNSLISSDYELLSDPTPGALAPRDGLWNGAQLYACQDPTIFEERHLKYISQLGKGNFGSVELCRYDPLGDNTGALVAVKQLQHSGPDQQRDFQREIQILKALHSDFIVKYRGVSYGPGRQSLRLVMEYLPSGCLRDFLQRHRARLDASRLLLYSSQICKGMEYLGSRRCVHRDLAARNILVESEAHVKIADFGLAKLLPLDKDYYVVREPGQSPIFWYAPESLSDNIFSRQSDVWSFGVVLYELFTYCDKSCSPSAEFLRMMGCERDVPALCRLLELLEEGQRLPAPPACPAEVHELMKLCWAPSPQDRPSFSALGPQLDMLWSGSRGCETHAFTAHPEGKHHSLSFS

Row | Target | log2 fold change (alvocidib) | log2 fold change [1] | log2 fold change (defactinib) | log2 fold change [2] | log2 fold change (encorafenib) | log2 fold change [3] | log2 fold change (alisertib) | log2 fold change [4] | log2 fold change (gefitinib) | log2 fold change (lapatinib) | log2 fold change (crizotinib) | log2 fold change [5] | log2 fold change (duvelisib) | log2 fold change (gandotinib) | log2 fold change (tozasertib) | log2 fold change (doramapimod) | log2 fold change [6] | log2 fold change (Tubastatin A) | log2 fold change (pictilisib) | log2 fold change (bafetinib)
1 | KATNBL1 (UniProt Q9H079) | -0.106 | -0.033 | -0.014 | 0.037 | -0.137 | -0.188 | -0.161 | 0.025 | -0.254 | -0.013 | -0.066 | 0.05 | 0.164 | -0.021 | 0.169 | -0.069 | 0.01 |  |  | 
2 | HSPA8 (UniProt E9PN89) | -0.248 | -0.074 |  | -0.075 | 0.088 | 0.035 | 0.11 | 0.013 | 0.076 | 0.046 | -0.31 | -0.706 (active) | 0.004 | 0.169 | 0.074 | 0.314 | 0.299 | 0.066 | 0.05 | -0.021
3 | HDAC3 (UniProt E7ESJ6) |  |  |  |  |  |  |  | -0.005 |  | -0.073 |  |  |  |  |  |  |  |  |  | 
4 | IMPDH2 (UniProt H0Y4R1) | -0.12 |  | 0.101 | 0.014 | -0.014 | -0.505 (active) | -0.038 | -0.035 | 0.052 | 0.074 | 0.19 | -0.056 | 0.011 | 0.16 | -0.028 | 0.028 | 0.065 | -0.554 (active) | -0.133 | 0.022
5 | JAK3 (UniProt P52333) | 0.254 |  | 0.06 |  |  |  |  | -0.041 |  | -0.002 | 0.051 | 0.418 |  | -0.526 |  | -0.081 | -0.612 (active) |  | 0.01 | 0.14
6 | ITGB1BP2 (UniProt Q9UKP3) | -0.116 |  | -0.112 | -0.018 | -0.137 | 0.044 |  |  |  |  |  | -0.18 | -0.005 | 0.86 (active) | -0.259 |  | 0.548 |  |  | 
